Dicer processing: inhibitors of Dicer pre-microRNA processing, primary screen, biochemical, cat-ELCCA, chemiluminescence; cat-ELCCA pre-miR-21 Dicer processing; active compounds read high; z-score at 25 µM; hit rate 6% among 47,000; AID 1347074, 2019; in the data active = z-score above about 3, passing the limit was not always enough;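 note: plate controls were vehicle for no effect and no enzyme for full effect; higher signal means more uncleaved substrate so more Dicer inhibition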
* hit, by the source's call. The full list was thinned out, with hits kept by preference.

SMILES	Dicer processing
Cc1ccc(N(CC2=CC3C=CC=CC3NC2=O)C(=O)c2cncc(Br)c2)cc1 (stereo not given)	0.07
CN(C(=O)c1ccccc1)C(=O)N(C)C(=O)c1ccccc1	-1.4
CSc1ccc(C2Nc3ccccc3-c3cc(C)nn32)cc1 (stereo not given)	4.8*
O=C(NC(=O)c1c(Cl)cccc1Cl)Nc1ccccc1N1CCCCC1	-0.64
COc1ccc(/C(O)=C2\C(=O)C(=O)N(Cc3cccnc3)C2c2ccccc2F)cc1 (stereo not given)	2
O=C(O)c1ccc2c(=O)n3c4ccc(Cl)cc4nc3c3ccc(C(=O)O)c1c23	0.93
COc1ccc(S(=O)(=O)N(C(=O)C(C)C)c2ccc3oc(=O)sc3c2)cc1OC	0.67
Cc1cc(C)c(C(=O)O)c(CC(C)(C)C(=O)O)c1	-2.3
CCOC(=O)c1cc(CC)sc1NC(=O)CC1Sc2ccccc2NC1=O (stereo not given)	1.3
O=S(=O)(Cc1noc(-c2ccc(F)cc2Cl)n1)c1ccsc1	-1.1
O=C1c2ccccc2-c2c1c1ccccc1c(=O)n2CC1CC1	-0.55
Cc1nnc(SCC(=O)c2c[nH]c3ccccc23)n1C1CCCCC1	1.1
COCCCN1C(=O)C(=O)/C(=C(\O)c2ccc(C)c(F)c2)C12C(=O)N(C)c1ccccc12 (stereo not given)	46
COc1ccc(C2C(C#N)=C3N=C(N)c4ccccc4N3C3=C2C(=O)CC(C)(C)C3)cc1OC (stereo not given)	8.2*
Cc1ccnc(Nc2nc(-c3ccc(F)cc3)cs2)c1	2.1
O=C(Nc1ccc(F)cc1)Nc1nc(-c2ccc(F)c(F)c2)cs1	3*
COc1ccc(NC(=S)NC(C)(C)C)cc1OC	-0.32
COC(=O)C1=C(N)Oc2c(Br)cc(Br)cc2C1C(C#N)C(=O)OC (stereo not given)	-0.28
O=C(Nc1ccccc1)Nc1cccc(NC(=O)Nc2ccccc2)c1F	-0.34
Cc1cc(NS(=O)(=O)c2ccc(NC(=O)CSCC(=O)O)cc2)no1	-0.46
O=S1(=O)N=C(Nc2cccc(F)c2)c2ccccc21	-1.2
O=C(Nc1ccc(OC(F)(F)F)cc1)Nc1ccc2ccccc2n1	-1
CCc1ccccc1CSc1n[nH]c(=O)n1C(C)c1ccccc1 (stereo not given)	-1.7
CSc1nnc(Nc2ccc(Cl)cc2Cl)s1	3.9*
Nc1c(C(=O)c2ccc(Oc3ccccc3)cc2)oc2ccccc12	3.8*
SMILES	Dicer processing
CC1=C(C(=O)OCCOC(C)C)C(c2cccc(Cl)c2)C2=C(CC(c3cccs3)CC2=O)N1 (stereo not given)	-0.16
CNC[C@H](O)c1cccc(O)c1	-0.43
Cc1nc(N2CCN(c3cccc(Cl)c3)CC2)nc2c1C(=O)CC(c1ccco1)C2 (stereo not given)	3*
O=C1OC(Nc2ccccc2Sc2ccc(Cl)cc2[N+](=O)[O-])c2ccccc21 (stereo not given)	0.08
c1ccc(Nc2nnc(-c3cccc4ccccc34)o2)cc1	0.59
CC(C)C(=O)N(c1ccc2oc(=O)sc2c1)S(=O)(=O)c1ccc(F)cc1	-3.1
COc1ccc(C)cc1NC(c1ccccn1)c1ccc2cccnc2c1O (stereo not given)	-0.11
Cc1cccc(C)c1NC(=O)c1c(C(F)(F)F)ccnc1SCCN(C)C	-1.6
C=CCNC(=O)CSc1nnc(CSc2cccs2)n1C	0.48
Cc1ccc(S(=O)(=O)N2CCC(C(N)=O)(N3CCCCC3)CC2)cc1	-0.71
COC(=O)c1cnc(Sc2ccccn2)nc1C(F)(F)F	-1.4
CCCC(CC(=O)O)(C(=O)O)c1ccccc1 (stereo not given)	-0.72
CCCc1nccn1S(=O)(=O)c1cc(Cl)ccc1OC	-0.45
COc1ccc(-c2noc(-c3cccc(OC)c3OC)n2)cc1	4.1*
COC(=O)C1=C(C)NC2=C(C(=O)CC(C)(C)C2)C1c1cccc(Cl)c1 (stereo not given)	-0.94
O=c1oc(-c2ccccc2)nc2sc3c(c12)CCCCC3	3.1*
c1cncc(CN2CNc3nc4ccccc4n3C2)c1	3*
COc1ccc(C2Nc3ccccc3-c3cc(C)nn32)cc1 (stereo not given)	1.8
CCOC(=O)COc1ccccc1/C=C1\N=C(SCC)SC1=O	-0.54
O=C(Nc1ccc(Cl)c(Cl)c1)n1ccc(C(F)(F)F)n1	0.16
CCOc1cc(C)c(Cl)cc1S(=O)(=O)Nc1ccccn1	0.85
O=C(O)CCC(=O)NCCC1=CCCCC1	0.69
O=C(c1nn2c(c1Cl)NC(c1ccc(Br)cc1)CC2C(F)(F)F)N1CCOCC1 (stereo not given)	3.7*
COc1ccc(C2Oc3ccccc3C3CC(c4cc(OC)ccc4O)=NN32)c(OC)c1 (stereo not given)	2.3
COC(=O)c1c(C)nn(-c2ccccn2)c1-c1cc(C)on1	0.6
SMILES	Dicer processing
Cc1ccc(/C=C/c2noc(-c3ccccc3O)n2)o1	-0.84
CCOC(=O)c1cc(C)n(-c2cccc(Cl)c2Cl)c1-c1ccccc1	-0.36
O=C(CSc1nc2ccccc2nc1N1CCCC1)Nc1ccc(Br)cc1	2.3
COc1ccc(-c2c(C)nn3c4c(cnc23)C(=O)CC(C)(C)C4)cc1	2.3
CCOC(=O)CO/N=C/c1c(Cl)cccc1Cl	0.66
C=CCN1C(=O)C2(/C(=C(/O)c3ccc(OC)cc3)C(=O)C(=O)N2CCOC)c2ccccc21 (stereo not given)	1.3
CC(C)(C)c1cc2nc(-c3cccc([N+](=O)[O-])c3)cc(C(F)(F)F)n2n1	0.36
COc1ccc2c(c1)CCC/C2=N\N=C(/N)SC	-0.38
C/C(=N\Nc1nc2c(c(=O)n(C)c(=O)n2C)n1Cc1ccccc1)c1ccncc1	0.42
O=C(CC1(O)C(=O)Nc2ccccc21)c1cc2ccccc2o1 (stereo not given)	2.5
COC(=O)c1ccc(S(=O)(=O)NCc2ccc(N3CCN(C)CC3)cc2)o1	-0.09
N#Cc1ccc(CSc2ccccc2NC2OC(=O)c3ccccc32)cc1 (stereo not given)	3.2
C=CCN1C(=O)C2(/C(=C(/O)c3ccc(F)cc3)C(=O)C(=O)N2CCN(C)C)c2ccccc21 (stereo not given)	3.9*
CCOc1cc(C2Nc3ccccc3-c3cc(C)nn32)ccc1O (stereo not given)	0.18
O=C(NCCO)C(=O)Nc1ccc(Br)cc1	0.42
Cc1ccc(Oc2coc3cc(O)ccc3c2=O)cc1	0.2
Cc1c(CNC(=O)c2cc3n(n2)C(C(F)(F)F)CC(c2ccc4c(c2)OCO4)N3)cnn1C (stereo not given)	-1.9
Cc1nn2c3c(cnc2c1-c1ccc(Cl)cc1)C(=O)CC(c1cccs1)C3 (stereo not given)	-0.48
Cc1cc(-n2c(=S)[nH]c3sc(C)c(C)c3c2=O)n(-c2ccccc2)n1	3.2*
O=[N+]([O-])c1cccc(-c2csc(=S)n2Nc2ccccc2)c1	-1.6
COc1cc(C2N(Cc3ccc(N(C)C)cc3)CCCN2Cc2ccc(N(C)C)cc2)cc(OC)c1OC	0.81
CC(C)Sc1cc(C#N)c2cc(Br)ccc2n1	-0.14
COc1ccccc1Nc1nc(-c2sc(N)nc2C)cs1	-3.3
CSc1nnc(-c2ccc(S(=O)(=O)Oc3ccc(Cl)cc3)s2)n1C	0.38
CSCC[C@H](NC(=O)OC(C)(C)C)C(=O)OCc1ccc(CC(=O)O)cc1	3*
SMILES	Dicer processing
O=C(c1ccccc1)N1CCN(C2=NS(=O)(=O)c3ccccc32)CC1	7
CC(C)(C)c1ccc(C(=O)N2CCN(c3cccc4[nH]ccc34)CC2)cc1	0.63
CCOC(=O)c1sc(SC)c(C(C)O)c1C (stereo not given)	3.9*
Cc1ccc(S(=O)(=O)NNC(=S)Nc2c(Cl)cccc2Cl)cc1	-0.42
O=C(Cc1ccccc1)N(c1ccc2oc(=O)sc2c1)S(=O)(=O)c1ccccc1	5.4*
Fc1cccc(CSc2ncc3ccccn23)c1	2
Clc1cccc(Nc2nnns2)c1Cl	1.4
Cn1ncc(-c2nc(-c3ccc(Cl)cc3)cs2)c1N	1.2
CCOC(=O)c1c[nH]c2ccccc2c1=O	3*
CCOC(=O)N1CCc2ccccc21	1.7
CCOc1ccc(-n2c(O)cnc2Nc2nc(C)cc(C)n2)cc1	1.3
Cn1c2c(c(=O)n(C)c1=O)CN(CCc1ccc(Cl)c(Cl)c1)CN2	-5.6
Cc1nn(C(=O)c2ccc(Cl)cc2)c(C)c1Cc1c(F)cccc1Cl	41
CCOC(=O)Cn1c(C)nc2ccccc21	4.7*

Screening data (PubChem)
